Source: PubChem
KB-3-1 cytotox: qHTS assay for MDR1-selective chemotherapeutics: Primary screen using the parental adenocarcinoma cell KB-3-1; KB-3-1 viability, CellTiter-Glo ATP luminescence, 72 h; AID 1347075, 2019; Potency, µM (highest dose often 46.1 µM), actives largely listed as cytotoxic; hit rate 1.4% among 400,000; further: nearly all actives have a fitted effect of over 60% in size
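KB-3-1 parental drug-naive adenocarcinoma cells in DMEM/10% FBS, incubated 72 h at 37 C with pin-transferred compounds across a concentration series. Viability by CellTiter-Glo luminescence; concentration-response curves fitted after normalization.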
TGFb SMAD3 inh: qHTS for Inhibitors of TGF-b. HepG2 CAGA-GFP TGF-b/SMAD3 reporter, GFP fluorescence, 18 h; TGF-beta stimulated, 500 pg/mL final. Potency, µM (doses to about 46.1 µM), actives largely listed as inhibitors. hit rate 1.2% among 410,000; further: nearly all actives have a fitted effect of over 65% in size
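First, reporter cells (HEPG2 CAGA-GFP) rested 2 h at 37 degrees C. Next, compounds were pinned in and TGF-beta added to 500 pg/mL final. After 18 h, GFP was imaged per cell and summed per well.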
HT1080 IDH1KD tx: qHTS for induction of synthetic lethality in tumor cells producing 2HG: qHTS for the HT-1080-IDH1KD cell line; Potency, µM (top dose mostly 46.1 µM), most hits filed as cytotoxic; HT-1080 IDH1 knockdown viability, ATP luminescence, 48 h; AID 686971, 2013; hit rate 2% among 360,000
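HT-1080-IDH1KD cells (IDH1 knocked down), 750/well in RPMI with 5% FBS, treated with compound 48 h at 37 degrees C. Viability by CellTiter-Glo luminescence, normalised to DMSO and no-cell wells; concentration-response curves classed.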
HT1080-NT tox: qHTS for induction of synthetic lethality in tumor cells producing 2HG: qHTS for the HT-1080-NT fibrosarcoma cell line; HT-1080-NT fibrosarcoma viability, CellTiter-Glo ATP luminescence, 48 h; Potency, µM (highest dose often 46.1 µM), actives largely listed as cytotoxic; hit rate 1.6% among 360,000;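 further: NT is the 2HG producing partner of a matched IDH1 knockdown line; nearly all actives have a fitted effect of over 55% in size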
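Luminescent CellTiter-Glo readout after 48 hours of compound exposure at 37 degrees C defined viability of HT-1080-NT cells. Activity was normalized to DMSO wells and cell-free media wells; concentration-response curves were fitted and assigned curve classes.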
HepG2 tox: qHTS for Inhibitors of TGF-b: Cytotox Counterscreen | HepG2 CAGA-GFP viability, ATP luminescence, 18 h | Potency, µM (top dose mostly 46.1 µM), actives largely listed as cytotoxic | hit rate 0.76% among 410,000 | AID 588856, 2011
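CellTiter-Glo luminescence gave cytotoxicity after 18 hours at 37 degrees C. The cells were HepG2 CAGA-GFP in 1% FBS DMEM, stimulated with 500 pg/mL TGF-beta after compound addition. %Activity was normalised to no-cell wells (complete cell-killing) and DMSO (no toxicity), and curves were fitted and classified.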
KB-V1 MDR tox: qHTS assay for MDR1-selective chemotherapeutics: Primary screen using the drug-selected MDR subline cells KB-V1; AID 1347076, 2019; Potency, µM (doses to about 46.1 µM), most hits filed as cytotoxic; KB-V1 MDR cells viability, CellTiter-Glo, 72 h; hit rate 3.4% among 400,000; further: nearly all actives have a fitted effect of over 60% in size
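Cytotoxicity toward P-gp-expressing KB-V1 cells was determined as loss of CellTiter-Glo luminescence after 72 h at 37 degrees C. Compounds were tested in quantitative HTS format across a concentration range, with curves fitted to normalized data.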
Numbers stand for hits; . = inactive; ? = inconclusive; / = no result given. Compounds with a hit are over-represented: about 6.6% of the library has one in this group of screens. The call rests on the fitted dose curve; in most records, active means well fitted curve in the direction sought with a large enough effect; inconclusive means small, poorly fitted or top-dose-only effect, or another doubt; inactive means no such curve, though single readings can be large; an effect the other way counts as inactive or inconclusive.

SMILES | KB-3-1 cytotox | TGFb SMAD3 inh | HT1080 IDH1KD tx | HT1080-NT tox | HepG2 tox | KB-V1 MDR tox
Cc1ccc(S(=O)(=O)N2CCN(c3nc(-c4ncccn4)nc4ccccc34)CC2)cc1 | / | / | . | . | / | /
CCOC(=O)C1CCCN(C(=O)c2cc3c(-c4cccc(OC)c4)nn(C)c3s2)C1 (stereo not given) | ? | . | 18.4µM | ? | . | 6.51µM
Cc1ccc2cccc(NC(=S)NC(=O)c3c(Br)cnn3C)c2n1 | . | . | . | . | . | .
COc1ccccc1OCCn1cc(C(=O)c2ccco2)c2ccccc21 | . | . | . | . | . | 13µM
O=C(c1ccccc1)c1cccn1CC(=O)N1CCCCCC1 | . | . | . | . | . | .
N#Cc1ccccc1NC(=O)C(=O)NCC(c1ccc2c(c1)OCO2)N1CCOCC1 (stereo not given) | / | . | / | / | . | /
CCCCc1nn2c(=O)cc(COC(=O)c3cccs3)nc2s1 | . | . | / | / | . | .
CS(=O)(=O)c1ccc(Sc2nc3ccccc3s2)c([N+](=O)[O-])c1 | . | ? | 20.6µM | . | . | ?
CCCCNc1nc(Oc2ccc(=O)n(-c3ccccc3)n2)nc(N(C)C)n1 | . | . | / | / | . | .
CC1CCN(S(=O)(=O)c2ccc(NC(=O)Cn3nnc(-c4ccccc4F)n3)cc2)CC1 | . | ? | ? | 20µM | . | ?
O=C(Nc1ccncc1)Nc1cccc(C(F)(F)F)c1 | . | . | . | . | . | .
Cc1ccc2c(Sc3ccc(Cl)cc3)c(C(=O)N3CCC(C)CC3)[nH]c2c1 | ? | ? | / | / | . | ?
COc1ccc(Cl)cc1NC(=O)CN(c1cccc(C)c1C)S(C)(=O)=O | . | ? | / | / | . | .
O=C(CSc1nnc(-c2cccnc2)n1C1CCCCC1)NC1CCCCC1 | . | . | . | . | . | 18µM
CCN1CCN(c2ccc(S(=O)(=O)N3CCCCC3)cc2NC(=O)/C=C/c2ccc(F)cc2)CC1 | . | ? | . | . | . | .
COc1ccc(S(=O)(=O)Nc2ccc(Cc3ccncc3)cc2)cc1OC | ? | . | . | . | . | ?
O=C(c1ccc2c(c1)OCCO2)N(Cc1cccnc1)c1nc2c(F)cccc2s1 | / | ? | / | / | . | /
CCc1ccc(C2C(C(=O)Nc3ccc(Cl)cc3)=C(C)Nc3ncnn32)cc1 (stereo not given) | . | . | / | / | . | .
CCOc1ccc(S(=O)(=O)NCc2ccncc2)cc1 | 0.82µM | ? | . | . | . | 0.65µM
COc1ccc(NC(=O)Cn2c(=O)ccc3cc(S(=O)(=O)N4CCCC4)ccc32)cc1Cl | . | . | / | / | . | .
COc1ccc(OC)c(CCNC(=O)CS(=O)(=O)Cc2nc(-c3cccc(Cl)c3)oc2C)c1 | ? | 15.8µM | / | / | . | .
O=C(c1ccc(CSc2nc3ccncc3n2Cc2ccccc2F)cc1)N1CCCCCC1 | . | ? | / | / | . | .
CCOP(=O)(OCC)C(Cc1ccc(OC)c(OC)c1)N=C(c1ccccc1)c1ccccc1 (stereo not given) | . | . | . | . | . | 15µM
CN1c2ccccc2N(C)C1c1ccc2c(c1)OCO2 | 5.8µM | . | ? | . | . | .
COc1ccc(C2=NOC(C(=O)NC3CCCCC3)C2)cc1OC (stereo not given) | . | . | . | . | . | 16.4µM
CCCCOCCCNC(=O)C[C@@H]1C[C@@]2(C(=O)OC)CC(C)(C)CC=C2N(Cc2cccc3ccccc23)C1=O | ? | / | 21µM | ? | / | 21µM
Cc1ccc(-c2nnc(Nc3ccc(Cl)cc3)c3ccccc23)cc1S(=O)(=O)N1CCOCC1 | . | ? | / | / | . | .
COc1ccccc1CCNS(=O)(=O)c1ccc(N2CCCCS2(=O)=O)cc1 | . | . | / | / | . | .
